“And” between values parts separate entries of the source, which are not always exact repeats. Equal entries are not always repeated. The campaign covered roughly 5,500 compounds. About 2,000 (36%) were called active. Roughly 18% stayed inconclusive and do not appear here. Cut-off read from the data, not from the text of the source: active = normalized growth mostly below about 0.91 (no sharp cut-off); inconclusive = no clear call, values can overlap the other calls; inactive = mostly above about 0.92. This is one part of the list.
Experiment: chemical genetic growth profiling, strain panel (AID 1159580);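 note: tested at 20 µM; growth read once vehicle control cultures reached saturation at 30 °C; 1 = growth at the plate median or of vehicle wells; lower values mean less growth of the strain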
Settings: growth OD

Measured: normalized growth

C/C=C(/C)C(=O)O[C@H]1CC[C@@]2(C)[C@@H]3CC[C@H]4[C@]5(O)C[C@H](O)[C@@]6(O)[C@@H](CN7C[C@@H](C)CC[C@H]7[C@@]6(C)O)[C@]5(O)C[C@@]42O[C@]13O
inactive: S. cerevisiae deletion strains, locus YBR021W, strain FUR4, hits give low values 1 | S. cerevisiae deletion strains, locus YBR229C, strain ROT2, hits give low values 1.01 | S. cerevisiae deletion strains, locus YCL029C, strain bik1, hits give low values 0.988 | S. cerevisiae deletion strains, locus YDL035C, strain GPR1, hits give low values 0.991 | S. cerevisiae deletion strains, locus YDL074C, strain BRE1, hits give low values 0.981 | S. cerevisiae deletion strains, locus YDL101C, strain DUN1, hits give low values 1.02 | S. cerevisiae deletion strains, locus YDL185W, strain tfp1, hits give low values 0.966 | S. cerevisiae deletion strains, locus YDL192W, strain arf1, hits give low values 0.966 | S. cerevisiae deletion strains, locus YDR101C, strain arx1, hits give low values 0.981 | S. cerevisiae deletion strains, locus YDR162C, strain NBP2, hits give low values 1.05 | S. cerevisiae deletion strains, locus YDR318W, strain mcm21, hits give low values 0.987 | S. cerevisiae deletion strains, locus YDR388W, hits give low values 0.98 | S. cerevisiae deletion strains, locus YDR502C, strain sam2, hits give low values 0.988 | S. cerevisiae deletion strains, locus YEL061C, strain CIN8, hits give low values 1 | S. cerevisiae deletion strains, locus YER110C, hits give low values 0.964 | S. cerevisiae deletion strains, locus YER155C, strain BEM2, hits give low values 1 | S. cerevisiae deletion strains, locus YER167W, strain BCK2, hits give low values 0.995 | S. cerevisiae deletion strains, locus YGL078C, strain dbp3, hits give low values 0.993 | S. cerevisiae deletion strains, locus YGL086W, strain mad1, hits give low values 0.975 | S. cerevisiae deletion strains, locus YGL248W, strain PDE1, hits give low values 1.03 | S. cerevisiae deletion strains, locus YGR078C, strain PAC10, hits give low values 1.05 | S. cerevisiae deletion strains, locus YGR135W, strain pre9, hits give low values 0.993 | S. cerevisiae deletion strains, locus YGR252W, strain gcn5, hits give low values 1.11 | S. cerevisiae deletion strains, locus YHR030C, strain SLT2, hits give low values 0.988 and 0.996 | S. cerevisiae deletion strains, locus YHR079C, strain IRE1 (second series), hits give low values 0.969 | S. cerevisiae deletion strains, locus YHR079C, strain IRE1, hits give low values 0.969 | S. cerevisiae deletion strains, locus YHR094C, strain hxt1, hits give low values 0.981 | S. cerevisiae deletion strains, locus YHR129C, strain ARP1, hits give low values 0.996 | S. cerevisiae deletion strains, locus YHR200W, strain rpn10, hits give low values 0.964 | S. cerevisiae deletion strains, locus YIL066C, strain RNR3, hits give low values 1.01 | S. cerevisiae deletion strains, locus YIL073C, strain SPO22, hits give low values 0.949 | S. cerevisiae deletion strains, locus YIL125W, strain kgd1, hits give low values 1 | S. cerevisiae deletion strains, locus YIR030C, strain dcg1, hits give low values 0.977 | S. cerevisiae deletion strains, locus YJL095W, strain BCK1, hits give low values 1.05 and 0.999 | S. cerevisiae deletion strains, locus YJL134W, strain LCB3, hits give low values 0.996 | S. cerevisiae deletion strains, locus YJL168C, strain set2, hits give low values 0.982 | S. cerevisiae deletion strains, locus YJL187C, strain SWE1 (second series), hits give low values 1.07 | S. cerevisiae deletion strains, locus YJR043C, strain POL32, hits give low values 1.02 | S. cerevisiae deletion strains, locus YJR066W, strain TOR1, hits give low values 0.928 | S. cerevisiae deletion strains, locus YKL009W, strain mrt4, hits give low values 0.948 | S. cerevisiae deletion strains, locus YKL068W, hits give low values 0.987 | S. cerevisiae deletion strains, locus YKL085W, strain MDH1 (second series), hits give low values 0.979 | S. cerevisiae deletion strains, locus YKL085W, strain MDH1, hits give low values 0.979 | S. cerevisiae deletion strains, locus YKR001C, strain vps1, hits give low values 0.965 | S. cerevisiae deletion strains, locus YLR039C, strain RIC1, hits give low values 0.908 | S. cerevisiae deletion strains, locus YLR058C, strain SHM2, hits give low values 1.01 | S. cerevisiae deletion strains, locus YLR102C, strain apc9, hits give low values 0.975 | S. cerevisiae deletion strains, locus YLR113W, strain HOG1, hits give low values 0.995 | S. cerevisiae deletion strains, locus YLR262C, strain YPT6, hits give low values 0.934 | S. cerevisiae deletion strains, locus YLR268W, strain sec22, hits give low values 0.97 | S. cerevisiae deletion strains, locus YLR330W, strain CHS5, hits give low values 0.986 | S. cerevisiae deletion strains, locus YLR342W, strain FKS1 (second series), hits give low values 1.05 | S. cerevisiae deletion strains, locus YLR371W, strain rom2, hits give low values 0.982 | S. cerevisiae deletion strains, locus YLR418C, strain cdc73, hits give low values 0.988 | S. cerevisiae deletion strains, locus YML016C, strain PPZ1, hits give low values 1 | S. cerevisiae deletion strains, locus YML032C, strain rad52, hits give low values 1 | S. cerevisiae deletion strains, locus YML124C, strain tub3, hits give low values 0.984 | S. cerevisiae deletion strains, locus YMR078C, strain ctf18, hits give low values 0.958 | S. cerevisiae deletion strains, locus YMR223W, strain ubp8, hits give low values 1 | S. cerevisiae deletion strains, locus YMR263W, strain SAP30, hits give low values 1.01 | S. cerevisiae deletion strains, locus YMR307W, strain GAS1, hits give low values 1.15 | S. cerevisiae deletion strains, locus YNL067W, strain RPL9B, hits give low values 1.03 | S. cerevisiae deletion strains, locus YNL183C, strain NPR1, hits give low values 0.974 | S. cerevisiae deletion strains, locus YNL233W, strain BNI4, hits give low values 1.03 | S. cerevisiae deletion strains, locus YNL250W, strain rad50, hits give low values 0.962 | S. cerevisiae deletion strains, locus YNL271C, strain bni1, hits give low values 0.994 | S. cerevisiae deletion strains, locus YNL298W, strain CLA4, hits give low values 0.993 | S. cerevisiae deletion strains, locus YNL307C, strain MCK1, hits give low values 0.995 | S. cerevisiae deletion strains, locus YNR052C, strain pop2, hits give low values 1.01 | S. cerevisiae deletion strains, locus YOL012C, strain htz1 0.767 | S. cerevisiae deletion strains, locus YOL147C, strain pex11, hits give low values 0.991 | S. cerevisiae deletion strains, locus YOR061W, strain CKA2, hits give low values 1 | S. cerevisiae deletion strains, locus YOR069W, strain VPS5, hits give low values 0.997 | S. cerevisiae deletion strains, locus YOR136W, strain idh2, hits give low values 0.981 | S. cerevisiae deletion strains, locus YOR144C, strain elg1, hits give low values 1.01 | S. cerevisiae deletion strains, locus YOR184W, strain ser1, hits give low values 0.993 | S. cerevisiae deletion strains, locus YOR231W, strain MKK1, hits give low values 1.01 | S. cerevisiae deletion strains, locus YOR316C, strain cot1, hits give low values 0.98 | S. cerevisiae deletion strains, locus YPL256C, strain CLN2, hits give low values 0.983 | S. cerevisiae deletion strains, locus YPR119W, strain clb2, hits give low values 0.963 | S. cerevisiae deletion strains, locus YPR141C, strain kar3, hits give low values 0.981 | S. cerevisiae deletion strains, locus YPR163C, strain tif3, hits give low values 0.977 | S. cerevisiae deletion strains, locus YPR167C, strain met16, hits give low values 0.957 | S. cerevisiae deletion strains, strain wtn01, hits give low values 0.977 | S. cerevisiae strains, strain wild type, hits give low values 1.01

Reference: PubChem BioAssay AID1159580 (chemical genetic matrix, 2015)
